From PubChem BioAssay AID1259415 (National Center for Advancing Translational Sciences (NCATS), 2018) come the findings set out here.

Where “and” joins values, the source holds several entries; their conditions need not be identical. Equal entries are not always repeated. About 18,000 (4.4%) of roughly 410,000 compounds were called active. Inconclusive results (about 7%) are left out. No stated cut-off is given here; in the data, active means activity change below about -60%; inconclusive means no clear call, values can overlap the other calls; inactive means above about -39%. This excerpt belongs to a sample that is enriched for actives. A structure can be active in one record and inactive in another.
On the % scale 0 is the no-effect control and ±100 the full control effect.

This assay in a line: qHTS Assay for inhibitors of the human cytomegalovirus (HCMV). Conditions: HFF cells, HCMV-luciferase reporter, 72 h; at 57.5 µM; stronger effect = lower value. A digest of the protocol: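 Inhibition of viral replication was scored as loss of reporter luminescence in HFFs infected with HCMV-luciferase (MOI 1 PFU/cell) for 72 h; compounds tested at 2 doses, normalized to buffer and Salinomycin controls.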
A general note: qHTS replaces the single test concentration by a dilution series.
Turning to `CCC(=O)N1CCc2cc(Br)cc(S(=O)(=O)NCc3ccc(Cl)cc3)c21`, the activity change, negative = inhibition was -9.15% (inactive). The value for `O=S(=O)(Nc1ccc(-c2ccc(N3CCOCC3)nn2)cc1)c1cc(Cl)ccc1Cl` was -19.8% (inactive); that for `O=c1[nH]c2ccccc2n1C1CCN(CCOc2ccccc2)CC1` was -29.7% (inactive). The value for `O=C(Nc1ccccc1N1CCCCC1)c1ccc2nccnc2c1` was -62.2% (active); that for `CC(=O)c1cccc(NC(=O)C2CCCN(S(=O)(=O)c3cccc4nonc34)C2)c1` (centres undefined) was 8.09% (inactive); that for `NS(=O)(=O)c1ccc(N=Nc2c(O)[nH]c3ccc(Br)cc23)cc1` was -60.1% (active).

As to `O=C(CC1Oc2ccccc2NC1=O)NCc1ccc(F)cc1` (centres undefined), the activity change, negative = inhibition was -9.67% (inactive). Under `Cc1ccc(C(=O)Nc2ccc(OCc3cc(=O)n4c5c(sc4n3)CCCC5)cc2)cc1` stands 7.24% (inactive); under `COc1ccc(Cl)cc1-n1c(CCC(=O)O)ccc1-c1ccc(C)cc1`, 10.6% (inactive); under `N#Cc1ccc(CC(O)c2nc(C(=O)Nc3ccccc3)cs2)cc1` (centres undefined), -100% (active). Turning to `CC(=O)Nc1cccc(NC(=O)CSc2cn(CC(=O)N3CCCC3)c3ccccc23)c1`, the activity change, negative = inhibition was -3.21% (inactive). The value for `COc1cc(OC)cc(C(=O)Nc2ccc3nc(Nc4cccc(C(F)(F)F)c4)cc(C)c3c2)c1` was -92.6% (active); that for `CC1=CC(C)(C)Nc2ccc(OC(=O)CN3C(=O)C4CCCCC4C3=O)cc21` (centres undefined) was -63% (active).

For `CCC(=O)N1CCc2cc(Br)cc(S(=O)(=O)CCC(=O)N3CCN(c4ccc(F)cc4)CC3)c21`, the activity change, negative = inhibition is 25.8% (inactive). Turning to `CC(=O)c1ccc(N2CCN(S(=O)(=O)c3ccc4c(c3)CC(=O)N4C)CC2)cc1`, the activity change, negative = inhibition was -36.7% (inactive). Consider `CCCN(CCC)CCCNC(=O)CNC(=O)c1nn(-c2ccc(OC)cc2)c(=O)c2ccccc12`, for which the activity change, negative = inhibition is -0.192% (inactive).

`CN1CCC[C@@H]1CCO[C@](C)(c1ccccc1)c1ccc(Cl)cc1`: the activity change, negative = inhibition was -62.4% (active). The value for `CCC(C)CN1CCC(CO)(Cc2ccccc2Cl)CC1` (centres undefined) was -7.29% (inactive); that for `Cc1cc(Nc2ccc(Br)cc2F)n2ncnc2n1` was 3.15% (inactive). For `O=C(NCc1ccccc1)c1ccc2c(c1)nc1n2CCCCC1`, the activity change, negative = inhibition is 27.3% (inactive). Under `COc1ccc(N2CCN(Cc3nc4c(c(=O)[nH]c(=O)n4C)n3Cc3ccc(Cl)cc3)CC2)cc1` stands -12.8% (inactive).

As for `N#Cc1ccccc1Cn1cnc2nc3c(cc2c1=O)CCCC3`, the activity change, negative = inhibition is 21.2% (inactive). Under `Cc1cccc(OP(=O)(Nc2c(C)n(C)n(-c3ccccc3)c2=O)Oc2cccc(C)c2)c1` stands -36.3% (inactive). As to `CCC1Oc2ccc(Cl)cc2N(CC(=O)O)C1=O` (centres undefined), the activity change, negative = inhibition is -13.4% (inactive).

Consider `COc1cccc(CNC(=O)C2CCCN(c3ncnc4c3nc3n4CCCCC3)C2)c1` (centres undefined), for which the activity change, negative = inhibition was -15.7% (inactive). The value for `CCc1ccc(NC(=O)c2sc3nc4c(cc3c2N)CN(CC)CC4)cc1` was -27.1% (inactive); that for `CCOc1ccc(CNC(=O)C2CCN(c3nnc(-n4cccc4CNc4ccc(C)cc4)s3)CC2)cc1OC` was -18.2% (inactive). Under `CC(C)(C)c1cc(C(=O)NN)n(Cc2ccc(Cl)cc2Cl)n1` stands -79.4% (active); under `Cc1[nH]c2ccc(S(N)(=O)=O)cc2c1C`, 28% (inactive); under `COc1ccccc1-c1cc(C(F)(F)F)nc(S(=O)(=O)CCCC(=O)Nc2cc(C)ccc2O)n1`, 7.44% (inactive).

With `O=C(NCC(c1ccco1)S(=O)(=O)c1cccs1)c1ccc(F)cc1` (centres undefined), the activity change, negative = inhibition is 0% (inactive). The value for `CC(C)C(c1nnnn1Cc1ccccc1)N1CCC(C(N)=O)CC1` (centres undefined) was 55.3% (inactive); that for `CCc1c(C)nc2c(OC)cccc2c1Cl` was -75.4% (active); that for `Cn1cncc1-c1cc2cnc(Nc3ccc(OC(F)(F)F)cc3)cc2[nH]1` was -21.4% (inactive).

In the case of `CC(C)C(=O)Nc1nc2c(s1)CC(C(C)(C)C)CC2` (centres undefined), the activity change, negative = inhibition is 36.6% (inactive). In the case of `COc1ccc(S(=O)(=O)N2C[C@H]3CON(C)[C@H]3C[C@H]2c2cccc(Br)c2)cc1`, the activity change, negative = inhibition is -8.56% (inactive). `COc1ccc(S(=O)(=O)N2CCN(c3ccc(F)cc3)CC2)cc1-c1noc(C)n1`: the activity change, negative = inhibition is -18.6% (inactive). Under `Cc1cc(C)c(NC(=O)CCc2c(C)nc3c(c(C)nn3C(C)(C)C)c2C)c(C)c1` stands 3.32% (inactive); under `CCN(CC)P(=O)(Oc1cccc(C)c1)N(CC)CC`, -101% (active). For the molecule `O=C(NC1CCCCC1)N1Cc2cc(N3CCCCC3)ccc2-n2nncc2C1`, the activity change, negative = inhibition was 40.9% (inactive). The value for `Oc1c(C(c2ccc(F)cc2)N2CCN(Cc3ccccc3)CC2)sc2nc(-c3ccco3)nn12` (centres undefined) was -3% (inactive). The value for `O=C1COCc2cc(-c3cccc(F)c3)ccc2N1CCN1CCOCC1` was -29.7% (inactive); that for `O=C(NCc1ccccc1Cl)C1CCN(c2ncnc3c2nc2n3CCCCC2)CC1` was 0% (inactive) and -68.9% (active). Take `Cn1cc(C(=O)c2ccc(Cl)cc2Cl)cc1C(=O)NN`: the activity change, negative = inhibition is -23.5% (inactive). The value for `CSCCC(c1nnnn1C(C)(C)C)N1CCC(n2c(=O)[nH]c3ccccc32)CC1` (centres undefined) was -37.7% (inactive); that for `CSc1nc2ccc(C)cc2c(=O)n1-c1cccnc1` was -87.3% (active); that for `COC(=O)CC(=O)N1CCN(c2ccc(Cl)c(Cl)c2)CC1` was -31.5% (inactive). Under `CC1CCCN1CCC(C(N)=O)(c1ccccc1)c1ccccc1` (centres undefined) stands -15% (inactive); under `O=c1c2ccccc2c(-c2ccccc2)nn1-c1ccccn1`, -24.2% (inactive). Turning to `COc1ccc(-c2cc(C(=O)Nc3sc4c(c3C(N)=O)CCCC4)no2)cc1`, the activity change, negative = inhibition is 21.3% (inactive). In the case of `C[C@]12CC[C@H](O)C[C@H]1CC[C@@H]1C2CC[C@]2(C)[C@@H](C3=CC(=O)OC3)[C@@H](O)C[C@]12O` (some centres undefined), the activity change, negative = inhibition was -99.6% (active). The value for `CC(=O)[C@@]12O[C@@H]1C[C@H]1[C@@H]3CC[C@H]4C[C@@H](O)CC[C@]4(C)[C@H]3CC[C@@]12C` was -16% (inactive).

For `CCOC(=O)c1c(NC(=O)CSc2cn(CCNC(=O)c3cccc(C(F)(F)F)c3)c3ccccc23)sc2c1CCC2`, the activity change, negative = inhibition is -7.22% (inactive). The value for `COc1ccc(-c2nc(C)c(CCNC(=O)c3ccc(C(F)(F)F)cc3)s2)cc1OC` was 14.8% (inactive); that for `CSc1ncnc2sc(C)c(C)c12` was -17.9% (inactive). In the case of `Cn1cnc2c1c(=O)n(Cc1c(Cl)cccc1Cl)c(=O)n2C`, the activity change, negative = inhibition was -6.74% (inactive). For `COc1ccc(-n2nc(C(=O)NCCc3ccc(Cl)cc3)c3c4ccccc4n(C)c3c2=O)cc1Cl`, the activity change, negative = inhibition is 1.81% (inactive).

For the molecule `O=C(Nn1c(-c2ccc(Cl)cc2)nc2ccccc2c1=O)c1cccnc1Cl`, the activity change, negative = inhibition is -11.2% (inactive). Take `Cc1c(CNC2CCCCC2)c(C(=O)O)c(C)n1Cc1cccc(Cl)c1`: the activity change, negative = inhibition was -85.4% (active). The value for `COc1ccc(C(=O)COC(=O)CN2C(=O)C3CC=CCC3C2=O)c(OC)c1` (centres undefined) was -5.28% (inactive); that for `CS(=O)(=O)c1ccc(-c2nnc(NC(=O)c3ccc4c(c3)OCCO4)o2)cc1` was -0.462% (inactive). Under `CCOC(=O)c1cnc2c(C)cc(C)cc2c1Nc1ccc(N2CCOCC2)cc1` stands 6.54% (inactive); under `COc1cccc(CNC(=O)CN2C(=O)CCc3cc(S(=O)(=O)N4CCOCC4)ccc32)c1`, 7.53% (inactive).

For the molecule `CC1CCCN(S(=O)(=O)c2ccc(C(=O)Nc3nnc(-c4ccncc4)o3)cc2)C1` (centres undefined), the activity change, negative = inhibition is -96.5% (active). Under `CCOC(=O)c1cccc(NC(=O)C2CCN(c3ncnc4c3nc3n4CCCCC3)CC2)c1` stands 4.29% (inactive); under `Cc1cc(NC(=O)CCC(=O)N(CC(=O)NCC2CCCO2)c2ccccc2)no1` (centres undefined), -24.8% (inactive); under `CCOc1ccc(S(=O)(=O)N(CC(=O)NCCSCc2ccc(C)cc2)c2ccccc2)cc1`, 21.6% (inactive). Take `CC(C)CNc1ncnc2c1nnn2C`: the activity change, negative = inhibition was -27.2% (inactive). For `S=C(NCC1CCCO1)N1CCN(c2ccc(Cl)c(Cl)c2)CC1` (centres undefined), the activity change, negative = inhibition is -86.4% (active). Under `CSc1ccc(CCNC(=O)C2CCN(c3nnc(-n4cccc4)s3)CC2)cc1` stands -19.1% (inactive); under `CCn1c(=O)c(=O)n(CC)c2cc(N3CCCCC3)c(NC(=O)c3ccc(Cl)cc3)cc21`, -11.3% (inactive). Turning to `CN1OC[C@@H]2CN(S(=O)(=O)c3cccc(C(F)(F)F)c3)[C@H](c3ccc(-c4cc5ccccc5o4)cc3)C[C@@H]21`, the activity change, negative = inhibition is -67.9% (active). Under `CSc1ccccc1NC(=O)CCS(=O)(=O)c1nc(-c2cccs2)cc(C(F)(F)F)n1` stands 3.11% (inactive). `COc1ccc2c(c1)CCc1c(C(=O)Nc3cc(C)ccc3O)noc1-2`: the activity change, negative = inhibition was -8.9% (inactive).
